Measurements as given in article PMC7819943, “Rice protein-binding microarrays: a tool to detect cis-acting elements near promoter regions in rice”.
The full ranking holds about 68,000 sequences; the median of “fluorescence intensity (a.u.)” is about 9,100, and the highest 2% start at about 16,000. The list comes from a sample in which the highest values are over-represented; it also holds similar and randomly drawn sequences.

Biological target: OsWRKY34 (Oryza sativa, UniProt Q0JBA9 1-250)
Assay: protein-binding microarray (RPBM); PBS, 2% BSA, 51.3 ng/ul salmon testes DNA, 50 uM zinc acetate, 200 nM TF, 25 C, 1 h; high values mean tight binding
Conditions: protein: recombinant; tags: N-terminal polyhistidine and DsRed monomer fusion (pET32a); label: CyDye5-dUTP incorporated in the synthesized complementary strand; 3' TTTTT single-stranded linker to array surface; dsDNA, one strand shown
Summary of the method: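 The binding signal is fluorescence intensity per array feature (arbitrary units). Readings came from an Axon 4000B scanner after a washed, 2% BSA-blocked, double-stranded custom Agilent array had been incubated for 1 h at 25 °C with 200 nM protein and 50 µM zinc acetate. The protein was a Ni–NTA-purified transcription factor fused N-terminally to polyhistidine and DsRed, expressed in E. coli BL21-CodonPlus.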

Sequence of OsWRKY34 (Q0JBA9 entry or part of it): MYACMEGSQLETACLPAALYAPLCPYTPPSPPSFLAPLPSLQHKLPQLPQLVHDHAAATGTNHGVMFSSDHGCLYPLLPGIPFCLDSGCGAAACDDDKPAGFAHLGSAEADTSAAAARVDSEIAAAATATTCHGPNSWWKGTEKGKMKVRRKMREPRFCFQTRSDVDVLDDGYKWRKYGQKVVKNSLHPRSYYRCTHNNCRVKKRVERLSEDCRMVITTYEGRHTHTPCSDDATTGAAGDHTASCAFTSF

First: GATTCTAAACATCCACTCACACCTCATTTTTTTCATTAGCCGGAGTCACCTAGTGCAG
Second: TGCCTGGCACCGTCCCCATCGCCGGCCGCCTCCGCCTCCGCGGAGTCACCTAGTGCAG
The binding signal of the first is lower: 9350 fluorescence intensity (a.u.) for the first, 11300 fluorescence intensity (a.u.) for the second.

First: ACTTAATCCATTTTCTTTTCTTCTCCTATTTTTCCATCAACGGAGTCACCTAGTGCAG
Second: ATATTTCTATGATTCTATCCCCTCCAGATTTATCGGCGCCCGGAGTCACCTAGTGCAG
The binding signal of the first is higher: 9970 fluorescence intensity (a.u.) for the first, 8310 fluorescence intensity (a.u.) for the second.

Compared with “CTTCCAGGCAGTTGTTCTGTATCCTCTTCTTGTTGCAACACGGAGTCACCTAGTGCAG”, “TTTTGGTTTTATGAGGCGGTGGATGGATACTTGTTACACTCGGAGTCACCTAGTGCAG” is higher in binding signal: 8920 fluorescence intensity (a.u.) for the first, 10300 fluorescence intensity (a.u.) for the second.

First: GCTTCTCCATCTCGCATCTGCTGCCTCCTAATTTGCTTCGCGGAGTCACCTAGTGCAG
Second: CTGCTTCTTTTGTTTGGTTGGTTTCAGGGCTTCGTGGCCACGGAGTCACCTAGTGCAG
The binding signal of the first is lower: 10000 fluorescence intensity (a.u.) for the first, 17800 fluorescence intensity (a.u.) for the second.

Compared with “TTTTTTCGGTGTTTTTCTTTTTGTTTCTTTTCGCTTCGCTCGGAGTCACCTAGTGCAG”, “TGTGCGCGTGTTGTTTTTTTGGCTTCTTTTTCGCTTGCCACGGAGTCACCTAGTGCAG” is lower in binding signal: 12700 fluorescence intensity (a.u.) for the first, 11400 fluorescence intensity (a.u.) for the second.

Compared with “ACCGGTGGCTTTGTTTGGTTCCACGGTCTTCAGGTTGGGACGGAGTCACCTAGTGCAG”, “CGGCTTCTCGCTTTCTTGTTTCTCGTGGAGTTGCTTTTTTCGGAGTCACCTAGTGCAG” is higher in binding signal: 8130 fluorescence intensity (a.u.) for the first, 17500 fluorescence intensity (a.u.) for the second.

First: GTTCGTTCGCCCTGCTGCTTCTCCCGCCGCATCCATCCCGCGGAGTCACCTAGTGCAG
Second: ATTGTTTTTTTTCTTTCTTTTTGCAAATCTCGCTTCGCTTCGGAGTCACCTAGTGCAG
The binding signal of the first is higher: 9640 fluorescence intensity (a.u.) for the first, 8540 fluorescence intensity (a.u.) for the second.

Compared with “GTGGGCATGATTTTCTTCTGTTTTCTCGTTTTAATTTTTTCGGAGTCACCTAGTGCAG”, “TCCTCTTCTGTTTTTCTGTTTTTTTTCGTTTCTCTTCCCTCGGAGTCACCTAGTGCAG” is lower in binding signal: 20100 fluorescence intensity (a.u.) for the first, 13300 fluorescence intensity (a.u.) for the second.

First: TCTCTCCATCCATCCCTGCTGCTTCTCCATCTCGCATCTGCGGAGTCACCTAGTGCAG
Second: TGTGCTTCTTTTTTTAATTTCTCTCTCTGTTTGCTTCTCTCGGAGTCACCTAGTGCAG
The binding signal of the first is higher: 16700 fluorescence intensity (a.u.) for the first, 9720 fluorescence intensity (a.u.) for the second.

Compared with “ATAATCTCCACATGCATCGTCGCTGTATTTTTTGGTTTCACGGAGTCACCTAGTGCAG”, “TTGTACTACTATTTCTTCATGTTACATAATTCTCCTTGTTCGGAGTCACCTAGTGCAG” is higher in binding signal: 8510 fluorescence intensity (a.u.) for the first, 8540 fluorescence intensity (a.u.) for the second.

First: TAGTATTTTTTTCCTTGGTTTTGTTTCTATCTCCTCTGACCGGAGTCACCTAGTGCAG
Second: AATGTATAGGTGGTCCCGTGCTTTTGTATTGTGTTTGCGTCGGAGTCACCTAGTGCAG
The binding signal of the first is lower: 9480 fluorescence intensity (a.u.) for the first, 10400 fluorescence intensity (a.u.) for the second.

First: TTCTCTACATTGTTCATTTAGTATTTTTTTCTTTTCATTTCGGAGTCACCTAGTGCAG
Second: ATGGCAACGACCCAGTTCTGTCCGAGTAGGACTCCTTCCACGGAGTCACCTAGTGCAG
The binding signal of the first is higher: 10700 fluorescence intensity (a.u.) for the first, 8310 fluorescence intensity (a.u.) for the second.

First: CCTGGTTGGTTTGGCTCGCACGTGGCGCGTCGTCCTACGCCGGAGTCACCTAGTGCAG
Second: TTATTTACAAACGAGTTCCATTTTTTTCTACGGTGATCGGCGGAGTCACCTAGTGCAG
The binding signal of the first is higher: 9870 fluorescence intensity (a.u.) for the first, 8120 fluorescence intensity (a.u.) for the second.

First: CAGTTTGAGTTTTTGTTAGTTATTTCGTTTATTTTTTTTTCGGAGTCACCTAGTGCAG
Second: TCCATCCCATTCCCGCCATCTCTGCATCTTCTTCTTCTTCCGGAGTCACCTAGTGCAG
The binding signal of the first is higher: 12300 fluorescence intensity (a.u.) for the first, 9910 fluorescence intensity (a.u.) for the second.

Compared with “CTTGTTACTAATATACTAGTATTTGAGTGTTACACGTTTTCGGAGTCACCTAGTGCAG”, “TCTCTTCTTCTTCTCCAACTTCTTTTTTCTCTTCTTCTTCCGGAGTCACCTAGTGCAG” is higher in binding signal: 8380 fluorescence intensity (a.u.) for the first, 9680 fluorescence intensity (a.u.) for the second.

Going from “TTTTTTGAGCCGTATTTTTGCTCTCTTGTTACGTTTTTTTCGGAGTCACCTAGTGCAG” to “CTCCATCTCGCATCTTCTCTTTCTCTTTCTCTTTCTCTTTCGGAGTCACCTAGTGCAG”, the binding signal falls from 17100 fluorescence intensity (a.u.) to 13300 fluorescence intensity (a.u.).

Going from “GCCATTCCACATCAGTCCGTGCCGCTCTCTGCCCATTCTCCGGAGTCACCTAGTGCAG” to “ATCTGTATCTTTGTTTATTTTTTTTATTTTTCTCCCATTTCGGAGTCACCTAGTGCAG”, the binding signal falls from 18900 fluorescence intensity (a.u.) to 10600 fluorescence intensity (a.u.).

Going from “ATGCCCATTTTGTAGCGTCGATTCTTGTTTCTGCTTGATTCGGAGTCACCTAGTGCAG” to “GATTGTAGTTTGTATATGCTGCCCATTTCTGTTGTTCTTTCGGAGTCACCTAGTGCAG”, the binding signal rises from 10300 fluorescence intensity (a.u.) to 18900 fluorescence intensity (a.u.).

Going from “TCTCTTTTCACCCACCGCACCCATCCAACTTCTCTTCTCTCGGAGTCACCTAGTGCAG” to “TTCTTCTTCTGCCATTCCATCCATCCACCGCCGCCTCCGCCGGAGTCACCTAGTGCAG”, the binding signal falls from 17900 fluorescence intensity (a.u.) to 8380 fluorescence intensity (a.u.).

Compared with “AGGTGTAATAGTATTTTGTTGTCTAATTGGTTTTGATTGTCGGAGTCACCTAGTGCAG”, “TATTTCTCTCGCCACAATCTCTGGCGGCGCCACAATCTTACGGAGTCACCTAGTGCAG” is lower in binding signal: 11400 fluorescence intensity (a.u.) for the first, 8850 fluorescence intensity (a.u.) for the second.

First: GGCCTGGAGCTCAGTCAAACAGTTTCAGCTCAGCTCTATCCGGAGTCACCTAGTGCAG
Second: TCTCTTCGCTCTGCCCACTTGCTAAACCATACCGGCGATACGGAGTCACCTAGTGCAG
The binding signal of the first is lower: 8520 fluorescence intensity (a.u.) for the first, 9960 fluorescence intensity (a.u.) for the second.

Compared with “CATCCATCGTATCCACCGCCGTCGCCTTCCATCCTCCCCGCGGAGTCACCTAGTGCAG”, “GTGGGAGGGAGGGCGGCGAGCTGCGCGGCGAACCTCGAGCCGGAGTCACCTAGTGCAG” is higher in binding signal: 8040 fluorescence intensity (a.u.) for the first, 8120 fluorescence intensity (a.u.) for the second.

First: CCTTTTTTTTTCCGAGTGTGTGGCTCTCAGATGGAGTTAGCGGAGTCACCTAGTGCAG
Second: AACGTGGAAGTGGATTGGGTGGTGGGTGGGGATCCACCTACGGAGTCACCTAGTGCAG
The binding signal of the first is lower: 8450 fluorescence intensity (a.u.) for the first, 22100 fluorescence intensity (a.u.) for the second.

Going from “TGGGTGGGGATGAAGTGTGGAAGTGGCATATCTTTATCCACGGAGTCACCTAGTGCAG” to “GGTAGGATTGTACTTTTTTTTTTTTTGGGACGGAGGGGTACGGAGTCACCTAGTGCAG”, the binding signal rises from 8320 fluorescence intensity (a.u.) to 10100 fluorescence intensity (a.u.).

First: TGGTGGCGGCGGTGGCAGTGGTGGTGTTGGGATTGGGGTACGGAGTCACCTAGTGCAG
Second: TGGTGTAGGGTTATGATTGGATGAGTAGTGGAGGTAGGTACGGAGTCACCTAGTGCAG
The binding signal of the first is lower: 9230 fluorescence intensity (a.u.) for the first, 9780 fluorescence intensity (a.u.) for the second.

Going from “CCTTGGGTGGGTACGGATTGGATTAGGGAGGGGAGCACAACGGAGTCACCTAGTGCAG” to “ATTATCCTGATCAAAATTCCCGCAATTCCTTAACACATGTCGGAGTCACCTAGTGCAG”, the binding signal falls from 17600 fluorescence intensity (a.u.) to 10200 fluorescence intensity (a.u.).

First: GCTTTTCTCTTCCTTTTCGCTCGCTCTCAAGGCCCATAACCGGAGTCACCTAGTGCAG
Second: TTGGTGAGAACAGCCTTATCTCTATCGCTTTACTCTCTCTCGGAGTCACCTAGTGCAG
The binding signal of the first is higher: 9530 fluorescence intensity (a.u.) for the first, 8150 fluorescence intensity (a.u.) for the second.
